Results taken from PubChem BioAssay AID1159554 (Broad Institute, 2015).
In all, about 94,000 compounds went through this assay and about 2,100 (2.2%) were called active. Cut-off read from the data, not from the text of the source: active = activity change below about -80%; inconclusive = no clear call, values can overlap the other calls; inactive = above that. What follows is part of a selection rich in actives, with near analogues and random picks from the rest.

Assay: P. falciparum Dd2 growth inhibitors, primary screen, SYBR Green fluorescence, single dose replicates (AID 1159554)
Conditions: 72 h, at 10 µM, active compounds read low

Activity change, active:
C[C@@H]1CN([C@@H](C)CO)C(=O)c2cccc(NC(=O)CCCCCC(=O)Nc3ccccc3N)c2O[C@H]1CN(C)C(=O)Nc1cccc2ccccc12 -86.4%
C[C@H]1CN([C@@H](C)CO)C(=O)c2cccc(NS(=O)(=O)c3cccs3)c2O[C@H]1CN(C)Cc1ccc(C(=O)Nc2ccccc2N)cc1 -87.1%
COc1ccc2c3c([nH]c2c1)[C@H](CO)N(Cc1ccccc1Cl)CC31CN(C(=O)C2CC2)C1 -92.3%
C[C@H](CO)N1C[C@H](C)[C@@H](CN(C)CC2CC2)Oc2ccc(NC(=O)Nc3ccccc3)cc2CC1=O -83.5%
COc1cccc(C#Cc2ccc([C@H]3[C@@H](CO)N(C(=O)c4ccccn4)[C@H]3C#N)cc2)c1 -92%
CCCC(=O)Nc1ccc2c(c1)OC[C@@H](C)N(Cc1ccccc1F)C[C@@H](C)[C@H](OC)CN(C)C2=O -88.8%
CNC[C@H]1Oc2cc(C#Cc3ccccc3)ccc2S(=O)(=O)N([C@@H](C)CO)C[C@@H]1C -85%
C[C@@H]1CN([C@@H](C)CO)C(=O)c2cc(NC(=O)Nc3ccc(C(F)(F)F)cc3)ccc2O[C@@H](C)CCCCO[C@@H]1CN(C)C(=O)Nc1cccc2ccccc12 -85.5%
C[C@@H]1CN([C@H](C)CO)C(=O)c2cc(NC(=O)Nc3ccccc3)ccc2O[C@@H](C)CCCCO[C@H]1CN(C)Cc1ccc(C(F)(F)F)cc1 -85.7%
C[C@@H]1CN([C@@H](C)CO)S(=O)(=O)c2ccc(C#Cc3ccccc3)cc2O[C@@H]1CN(C)C(=O)C1CC1 -82.5%
C[C@@H]1CN([C@@H](C)CO)C(=O)Cc2cc(NC(=O)C3CCCCC3)ccc2O[C@@H]1CN(C)Cc1ccc(C(=O)Nc2ccccc2N)cc1 -83.7%
C[C@@H]1CCCCO[C@H](CN(C)C(=O)NC2CCCCC2)[C@H](C)CN([C@H](C)CO)C(=O)c2cc(NC(=O)Nc3ccc(F)cc3)ccc2O1 -85.2%

Activity change, inactive:
C[C@@H]1CN([C@H](C)CO)S(=O)(=O)c2ccc(C#Cc3ccccc3F)cc2O[C@@H]1CN(C)C(=O)c1ccc2c(c1)OCO2 -67%
CCCN(C)C[C@@H]1OCCCC[C@@H](C)Oc2ccc(NC(=O)Nc3ccc(C(F)(F)F)cc3)cc2C(=O)N([C@H](C)CO)C[C@H]1C -75.7%
C[C@@H]1CN([C@@H](C)CO)C(=O)Cc2cc(NC(=O)C3CCCCC3)ccc2O[C@@H]1CN(C)Cc1ccc(-c2ccccc2)cc1 -20.2%
CCCNC(=O)N1CC2(C1)CN(Cc1cccc(F)c1)[C@@H](CO)c1[nH]c3cc(OC)ccc3c12 -63.2%
CN(C)CC#Cc1ccc([C@@H]2[C@H](CO)N3CCCCN(C(=O)Nc4ccc(F)cc4)C[C@@H]23)cc1 -18.7%
C[C@@H]1CCCCO[C@@H](CN(C)C(=O)NC2CCCCC2)[C@H](C)CN([C@@H](C)CO)C(=O)c2cc(NC(=O)Nc3ccc(F)cc3)ccc2O1 7.58%
C[C@H]1CCCCO[C@@H](CN(C)C(=O)c2ccccc2)[C@@H](C)CN([C@@H](C)CO)C(=O)c2cc(NS(=O)(=O)c3cccs3)ccc2O1 -57.2%
CC(C)NC(=O)Nc1cccc2c1O[C@H](CN(C)CC1CCCCC1)[C@H](C)CN([C@H](C)CO)C2=O -26.3%
C[C@@H]1CCCCO[C@@H](CN(C)Cc2ccc3c(c2)OCO3)[C@@H](C)CN([C@@H](C)CO)C(=O)c2cc(NC(=O)Nc3ccccc3)ccc2O1 -36.8%
COCC(=O)N1CCC2(CC1)CN(Cc1ccccc1Cl)[C@H](CO)c1c2c2ccc(OC)cc2n1C -60.4%
C[C@H](CO)N1C[C@H](C)[C@H](CN(C)S(=O)(=O)c2ccccc2)Oc2c(NC(=O)CCCCCC(=O)Nc3ccccc3N)cccc2C1=O -73.2%
C[C@@H]1CN([C@@H](C)CO)C(=O)c2cccc(NS(=O)(=O)c3cccs3)c2O[C@@H]1CN(C)CC1CC1 18.4%
COc1ccc2c3c([nH]c2c1)[C@H](CO)N(Cc1nccs1)CC31CCN(C(=O)C2CCC2)CC1 -50%
COc1ccc(-c2cnc3c(c2)C(=O)N([C@@H](C)CO)C[C@H](C)[C@@H](CN(C)C(=O)C2CC2)O3)cc1 13.9%
COc1ccccc1S(=O)(=O)N1CC[C@@H]2[C@H](CO)Nc3ccc(-c4ccccc4F)cc3[C@@H]21 -2.28%
C[C@H](CO)N1C[C@H](C)[C@@H](CN(C)Cc2ccc3c(c2)OCO3)OCCCC[C@H](C)Oc2ccc(NC(=O)Nc3ccc(C(F)(F)F)cc3)cc2C1=O -41.8%
COc1ccc2c3c(n(C)c2c1)[C@@H](CO)N(Cc1ccncc1)CC31CN(C(=O)Nc2cccc(F)c2)C1 -46.3%
C[C@@H]1CN([C@@H](C)CO)C(=O)c2c(c3ccccc3n2C)-c2ccccc2CO[C@H]1CN(C)S(=O)(=O)c1cccs1 -56.5%
C[C@H](CO)N1C[C@H](C)[C@H](CN(C)Cc2ccc(Cl)c(Cl)c2)OCCCC[C@H](C)Oc2ccc(NC(=O)NC3CCCCC3)cc2C1=O -14.4%
O=C(NC[C@@H]1[C@H](c2ccccc2)[C@H](CO)N1CC1CCCC1)c1cccnc1 -5.05%
COc1ccc(CN(C)C[C@H]2Oc3ccc(NS(=O)(=O)c4ccc(Cl)cc4)cc3CC(=O)N([C@@H](C)CO)C[C@H]2C)cc1 12.9%
COc1ccc(S(=O)(=O)N(C)C[C@@H]2OCc3ccccc3-c3ccccc3C(=O)N([C@@H](C)CO)C[C@@H]2C)cc1 -71.4%
COc1ccc2c3c([nH]c2c1)[C@@H](CO)N(Cc1ccccc1OC)CC31CCN(C)CC1 35.1%
COc1ccc(C#Cc2ccc([C@H]3[C@@H](CO)N4CCCCN(C(=O)Nc5ccccc5)C[C@H]34)cc2)cc1 -69.3%
O=C(Nc1cccc(Cl)c1)N[C@@H]1CC[C@@H](CCNC(=O)C2CCOCC2)O[C@@H]1CO -0.665%
CCCC(=O)N1CC2(CN(C(=O)NC(C)C)C2)c2c([nH]c3cc(OC)ccc23)[C@@H]1CO 16.5%
CCS(=O)(=O)N1CC2(CN(Cc3cc(F)ccc3F)[C@@H](CO)c3c2c2ccc(OC)cc2n3C)C1 -72.9%
COC(=O)N(C)C[C@H]1OCc2ccccc2-c2ccccc2C(=O)N([C@@H](C)CO)C[C@H]1C 23.3%
C[C@H]1CN([C@@H](C)CO)C(=O)c2cc(-c3ccncc3)cnc2O[C@@H]1CN(C)C(=O)C1CCCCC1 -1.12%
O=C(NC1CCC1)[C@@H]1[C@@H](CO)[C@@H]2Cn3c(ccc(/C=C/c4ccccc4)c3=O)[C@@H]2N1Cc1ccncc1 -2.62%
O=C(Nc1ccc(F)cc1)N[C@H]1CC[C@H](CCn2cc(C3(O)CCCC3)nn2)O[C@@H]1CO -25.8%
COc1ccc2c3c([nH]c2c1)[C@H](CO)N(CC1CC1)CC31CN(C(=O)Nc2cccc(F)c2)C1 -49.9%
C[C@H](CO)N1C[C@H](C)[C@@H](CN(C)CC2CC2)OCCCC[C@H](C)Oc2ccc(NC(=O)Nc3ccccc3)cc2C1=O 3.68%
COc1ccccc1C#Cc1ccc([C@@H]2[C@H](CO)N3CCCCN(C(=O)C4CCCC4)C[C@@H]23)cc1 -47.8%
C[C@@H]1CCCCO[C@H](CN(C)C(=O)Nc2cccc3ccccc23)[C@H](C)CN([C@@H](C)CO)C(=O)c2cc(NC(=O)CCCN(C)C)ccc2O1 0.619%
CCC(=O)N(C)C[C@H]1Oc2cc(-c3cccc(C#N)c3)ccc2S(=O)(=O)N([C@@H](C)CO)C[C@@H]1C 7.55%
C[C@@H]1CCCCO[C@@H](CN(C)S(=O)(=O)c2ccc(Cl)cc2)[C@H](C)CN([C@@H](C)CO)C(=O)c2cc(NC(=O)Cc3ccccc3)ccc2O1 -69%
CCC(=O)N1CC2(C1)CN(Cc1nccs1)[C@@H](CO)c1c2c2ccc(OC)cc2n1C 3.74%
Cc1noc(C)c1S(=O)(=O)Nc1ccc2c(c1)C(=O)N([C@@H](C)CO)C[C@@H](C)[C@H](CN(C)C(=O)Nc1cccc3ccccc13)O2 16.8%
Cc1ccccc1S(=O)(=O)N(C)C[C@@H]1OCc2ccccc2-c2c(n(C)c3ccccc23)C(=O)N([C@H](C)CO)C[C@H]1C -67.7%
COCC(=O)Nc1ccc2c(c1)C(=O)N(C)C[C@@H](OC)[C@@H](C)CN(C(=O)Cc1ccccn1)[C@@H](C)CO2 -33.6%
CC(C)C(=O)Nc1ccc2c(c1)C(=O)N(C)[C@H]1CC[C@H](CC(=O)NCc3ccc(F)cc3)O[C@H]1CO2 -8.71%
Cc1ccc(S(=O)(=O)Nc2ccc3c(c2)C(=O)N([C@H](C)CO)C[C@@H](C)[C@H](CN(C)Cc2ccccc2)OCCCC[C@H](C)O3)cc1 -43.7%
Cc1ccccc1-c1ccc2c(c1)O[C@H](CN(C)Cc1ccc(C(=O)O)cc1)[C@@H](C)CN([C@H](C)CO)S2(=O)=O -8.07%
C[C@H]1CN([C@@H](C)CO)C(=O)c2cccc(NC(=O)Nc3ccccc3)c2O[C@H]1CN(C)Cc1ccc(Oc2ccccc2)cc1 -12%
